In PubChem BioAssay (Tox21):
Several values for one entry are separate records, joined by “and”; a condition that tells them apart may be missing. Equal entries are not always repeated. Results filed as inconclusive are left out. Entries that show only a call come without a potency. A structure can be active in one record and inactive in another. Activity calls are given as the source filed them. The call rests on the fitted dose curve; in most records, active means well fitted curve in the direction sought with a large enough effect in the repeat runs; inconclusive means weak or mixed curves; inactive means no such curve, though single readings can be large; an effect the other way counts as inactive or inconclusive.

Tests used:
[1] = A CellTox Green Cytotoxicity Assay to monitor cytotoxicity in HEK293 cells - 24 hour (AID 1224875); further: nearly all actives have a fitted effect of over 45% in size; further: potency means the concentration at half of the fitted maximal effect
Summary of the method: (§1)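 Read-out: fluorescence of a cell-impermeant cyanine dye staining DNA of dead cells, proportional to cytotoxicity. HEK293, 600 cells/well with reagent, compound (23 nL DMSO) added after 5 h; reads at 0, 8, 16, 24, 32, 40 h.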

[2] = qHTS RealTime-Glo MT Cell Viability Assay in HepG2 cells - 32 hour (AID 1224877); further: nearly all actives have a fitted effect of over 55% in size
Summary of the method: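 Cell number in HepG2 cultures estimated from NanoLuc luminescence generated by metabolic reduction of a prosubstrate by living cells. The homogeneous, nonlytic format allowed repeated reads at 0, 8, 16, 24, 32 and 40 h of compound exposure.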

[3] = A CellTox Green Cytotoxicity Assay to monitor cytotoxicity in HepG2 cells - 24 hour (AID 1224878); further: nearly all actives have a fitted effect of over 45% in size; further: potency means the concentration at half of the fitted maximal effect
Summary of the method: (§2)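 HepG2, 600 cells/well premixed w/ CellTox Green; 5 h settle, 37 C/5% CO2; pintool cpd add (DMSO); 37 C, 40 h; fluorescence read at 0, 8, 16, 24, 32, 40 h.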

[4] = A CellTox Green Cytotoxicity Assay to monitor cytotoxicity in HepG2 cells - 40 hour (AID 1224879); further: nearly all actives have a fitted effect of over 40% in size; further: potency means the concentration at half of the fitted maximal effect
Summary of the method: as §2

[5] = A CellTox Green Cytotoxicity Assay to monitor cytotoxicity in HEK293 cells - 32 hour (AID 1224881); further: nearly all actives have a fitted effect of over 40% in size; further: potency means the concentration at half of the fitted maximal effect
Summary of the method: as §1

[6] = A CellTox Green Cytotoxicity Assay to monitor cytotoxicity in HepG2 cells - 0 hour (AID 1224882); further: nearly all actives have a fitted effect of over 35% in size
Summary of the method: as §2

[7] = A CellTox Green Cytotoxicity Assay to monitor cytotoxicity in HepG2 cells - 32 hour (AID 1224883); further: nearly all actives have a fitted effect of over 50% in size; further: potency means the concentration at half of the fitted maximal effect
Summary of the method: as §2

[8] = A CellTox Green Cytotoxicity Assay to monitor cytotoxicity in HepG2 cells - 16 hour (AID 1224876); further: nearly all actives have a fitted effect of over 45% in size; further: potency means the concentration at half of the fitted maximal effect
Summary of the method: as §2

[9] = qHTS RealTime-Glo MT Cell Viability Assay in HEK293 cells - 0 hour (AID 1224880); further: nearly all actives have a fitted effect of over 45% in size; further: potency means the concentration at half of the fitted maximal effect
Summary of the method: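 Luminescence readout at each listed time point; HEK293, 600 cells/well, RealTime-Glo MT reagent added with cells; compounds pinned (23 nL in DMSO) after 5 h at 37 C; continuous culture at 37 C.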

Row | SMILES | Potency [1] | Potency [2] | Potency [3] | Potency [4] | Potency [5] | Potency [6] | Potency [7] | Potency [8] | Potency [9]
1 | CCN(CC)CCCN(c1ccccc1)C1Cc2ccccc2C1 | inactive | inactive | 23.9 µM (active) | 23.9 µM (active) | inactive | inactive | 23.9 µM (active) |  | 
2 | C=CC(=O)OCCC#N |  | inactive | inactive | inactive | inactive | inactive | inactive | inactive | inactive
3 | O=C(NO)c1ccccc1 |  | inactive |  |  |  | inactive |  |  | inactive
4 | CCCSS/C(CCO)=C(\C)N(C=O)Cc1cnc(C)nc1N | inactive |  | inactive |  | inactive | inactive |  | inactive | inactive
5 | CCCC(=O)OCC(COC(=O)CCC)OC(=O)CCC | inactive |  | inactive | inactive | inactive |  | inactive |  | inactive
6 | NC(=O)c1nc(-c2cccc(-c3cc(F)ccc3OCC(F)(F)C(F)(F)F)c2)n[nH]1 | inactive | inactive | 43.6 µM (active) | 43.6 µM (active) |  | inactive | 43.6 µM (active) | 49 µM (active) | inactive
7 | Cc1nc(Nc2ncc(C(=O)Nc3c(C)cccc3Cl)s2)cc(N2CCN(CCO)CC2)n1 | inactive |  | 26.8 µM (active) | 26.8 µM (active) | inactive |  | 26.8 µM (active) |  | 26.8 µM (active)
8 | CCCCCCCC/C=C\CCCCCCCC(=O)N(C)CC(=O)O | 34.7 µM (active) |  |  |  | 34.7 µM (active) | inactive |  | inactive | inactive
9 | Clc1cc(Cl)c(-c2c(Cl)c(Cl)cc(Cl)c2Cl)cc1Cl | inactive |  | inactive | inactive | inactive | inactive | inactive | inactive | inactive
10 | C=C1C(C)(C)[C@@]2(Cl)C(Cl)[C@]1(Cl)C(Cl)(Cl)C2(Cl)Cl (some centres undefined) |  |  | 48.1 µM (active) | 53.9 µM (active) |  | inactive | 53.9 µM (active) | inactive | inactive
11 | Oc1ccc(-c2ccc(O)cc2)cc1 | inactive |  |  |  | inactive | inactive | inactive | inactive | inactive
12 | Oc1cc2ccccc2cc1O |  |  | inactive | inactive |  | inactive | inactive | inactive | 
13 | CCCCOCC | inactive | inactive | inactive | inactive | inactive | inactive | inactive | inactive | 
14 | C=C(c1ccc(C(=O)O)cc1)c1cc2c(cc1C)C(C)(C)CCC2(C)C |  | inactive |  | 49 µM (active) and 23.9 µM (active) | 30.9 µM (active) and inactive | inactive | 43.6 µM (active) | 24.5 µM (active) | inactive
15 | CCCCNc1c(C(=O)OCC)c(C)nc2c1cnn2CC | inactive | inactive | inactive |  | inactive | inactive | inactive | inactive | inactive
16 | COc1cccc(CCc2ccccc2OCC(CN(C)C)OC(=O)CCC(=O)O)c1 (centres undefined) | inactive | inactive |  | 26.8 µM (active) |  | inactive |  |  | inactive
17 | OCCN1CN(CCO)CN(CCO)C1 | inactive |  | inactive | inactive | inactive | inactive | inactive | inactive | inactive
18 | CCOC(=O)C1=C(C)NC(C)=C(C(=O)OCC)C1c1ccccc1/C=C/C(=O)OC(C)(C)C | inactive |  | inactive | inactive | inactive | inactive | inactive | inactive | 3.79 µM (active)
19 | S=P(N1CC1)(N1CC1)N1CC1 | inactive | inactive | inactive | inactive |  | inactive | inactive | inactive | inactive
20 | CCN(CC)CCOC(=O)C1(C2CCCCC2)CCCCC1 |  | inactive | 23.9 µM (active) |  | 23.9 µM (active) | inactive | 23.9 µM (active) | 23.9 µM (active) | 
21 | CC(O)C#CC(C)O (centres undefined) |  |  |  |  | 54.4 µM (active) | inactive |  |  | inactive
22 | CCOB(OCC)OCC | inactive | inactive |  |  | inactive | inactive |  |  | 
